Source: PubChem (National Center for Advancing Translational Sciences (NCATS))
SW480 rereplic: inducers of DNA re-replication in SW480 colon cancer cells | SW480 DNA re-replication, Hoechst DNA content imaging, 48 h | Potency, µM (series often up to 46.1 µM), inactives show top-dose re-replication activation, usual class: activators | 1.8% of 340,000 active | AID 624297; further: % of control where 0% means no effect; nearly all actives have a fitted effect of over 55% in size
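Image-based DNA-content assay: after two days of treatment, nuclei were labelled with the DNA dye Hoechst and imaged, and hits were compounds raising the count of nuclei showing high fluorescence intensity.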
KB-V1 cytotox: KB-V1 MDR subline cytotoxicity. KB-V1 MDR cells viability, CellTiter-Glo, 72 h. Potency, µM (highest dose often 46.1 µM), actives largely listed as cytotoxic. 3.4% of 400,000 active; further: on the % scale 0 is the no-effect control and ±100 the full control effect; nearly all actives have a fitted effect of over 60% in size
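Luminescent ATP read-out (CellTiter-Glo, 10 min) measures survival of drug-selected KB-V1 MDR cells after 72 h, 37 degrees C compound exposure. Medium: phenol-red-free DMEM, 10% FBS. Values from fitted concentration-response curves.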
12-LOX inh: ALOX12 (human) lipoxygenase inhibition; purified 12hLO, xylenol orange hydroperoxide absorbance; Potency, µM (top dose mostly 108 µM), for inactives: at the top dose activity change, negative = inhibition, most hits filed as inhibitors; 1.1% of 580,000 active; further: on the % scale 0 is the no-effect control and ±100 the full control effect
Target sequence (P18054 whole entry, looked up): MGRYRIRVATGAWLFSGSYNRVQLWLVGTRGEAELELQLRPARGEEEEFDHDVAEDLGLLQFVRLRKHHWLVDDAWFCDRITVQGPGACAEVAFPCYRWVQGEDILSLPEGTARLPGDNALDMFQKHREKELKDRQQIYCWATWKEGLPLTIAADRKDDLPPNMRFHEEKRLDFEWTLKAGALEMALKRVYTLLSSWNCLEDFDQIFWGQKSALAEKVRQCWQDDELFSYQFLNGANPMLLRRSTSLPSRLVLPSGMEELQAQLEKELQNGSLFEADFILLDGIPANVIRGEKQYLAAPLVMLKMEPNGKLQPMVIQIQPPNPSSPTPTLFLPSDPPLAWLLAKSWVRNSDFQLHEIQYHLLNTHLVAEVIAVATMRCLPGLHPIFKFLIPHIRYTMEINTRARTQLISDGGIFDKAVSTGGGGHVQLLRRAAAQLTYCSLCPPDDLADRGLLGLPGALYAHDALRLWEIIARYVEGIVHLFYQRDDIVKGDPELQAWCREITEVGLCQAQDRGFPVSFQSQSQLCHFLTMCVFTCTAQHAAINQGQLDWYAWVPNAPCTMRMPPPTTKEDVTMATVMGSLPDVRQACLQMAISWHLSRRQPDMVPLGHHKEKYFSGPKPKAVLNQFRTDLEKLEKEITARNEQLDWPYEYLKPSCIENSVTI
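Purified human 12hLO (150 nM final) in 25 mM Hepes, 0.01% Triton X-100, pH 7.0 was preincubated 15 min at room temperature with compound. Then 40 uM arachidonic acid was added, 30 min. Hydroperoxide was read by Fe-XO absorbance ratio 573/405 nm.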
PINK1 expr mod: changes PINK1 expression | AID 624263 | PINK1 immunofluorescence, high-content cytometry, 24 h | Potency, µM (series often up to 76.6 µM), for the others: at the top dose activation (PINK1 increase), actives largely listed as activators | 0.2% of 410,000 active; active means well fitted activation curve with a large enough effect; inconclusive means small, poorly fitted or top-dose-only effect; cell line not stated here; further: % of control where 0% means no effect; nearly all actives have a fitted effect of over 65% in size
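Readout is PINK1 immunofluorescence, quantified alongside mitochondrial, cell and nuclear markers by laser-scanning microplate cytometry. Cells from a stable line were exposed to compound titrations (5 concentrations) for 24 hours, with CCCP controls.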
MCF10A rerep: induces DNA re-replication in MCF 10a normal breast cells. 2.9% of 350,000 active. AID 624296. MCF 10A DNA re-replication, Hoechst nuclear intensity, 48 h. Potency, µM (series often up to 46.1 µM), without a hit: at the top dose activity, positive = re-replication, most hits filed as activators; further: % of control where 0% means no effect; nearly all actives have a fitted effect of over 50% in size
KB-3-1 tox: kills parental KB-3-1 adenocarcinoma cells; KB-3-1 viability, CellTiter-Glo ATP luminescence, 72 h; Potency, µM (series often up to 46.1 µM), hits mostly cytotoxic; 1.4% of 400,000 active; further: on the % scale 0 is the no-effect control and ±100 the full control effect; nearly all actives have a fitted effect of over 60% in size
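Here the drug-naive KB-3-1 line serves as comparator for MDR sub-line selectivity; cells received compound titrations, 72 h at 37 °C, then CellTiter-Glo readout.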
* = called active by the depositor; i = inactive; u = inconclusive; x = no result shown; ! = not confirmed by another sample; [ ] = remark or other dose. A selection: hits, their analogues and other compounds. The true share with any hit is near 5.8%. Unless noted, the call rests on the fitted dose curve; in most records, active means well fitted curve in the direction sought with a large enough effect; inconclusive means small, poorly fitted or top-dose-only effect, or another doubt; inactive means no such curve, though single readings can be large; an effect the other way counts as inactive or inconclusive. Potency means the concentration at half of the fitted maximal effect.

SMILES	SW480 rereplic	KB-V1 cytotox	12-LOX inh	PINK1 expr mod	MCF10A rerep	KB-3-1 tox
CCc1nc2c(c(-c3ccc(Cl)cc3)n1)CCN(Cc1ccsc1)CC2	x	x	8%	x	x	x
Cc1cccc(-n2c(SCC(=O)Nc3ncc(Cl)cc3Cl)nc3ccccc32)c1	u	u	-19%	1%	15%	2.9µM*
N#Cc1c(Cl)nsc1NC(=O)c1ccccc1	1%	7.3µM*	u	13µM*	u	u
CC[C@@H]1C(c2cccc(Cl)c2)=NN(c2ccc(Br)cc2)[C@H]1C(=O)N1CCOC1=O	10µM*	i	x	12%	1.3µM*	i
CCC(C)c1ccc(NC(=O)Nc2cnccn2)cc1 (stereo unspecified)	3.3µM*	u	2%	9%	5.8µM*	3.3µM*
Cc1ccc(C)c(C(=O)COc2ccccc2[N+](=O)[O-])c1	u	i	1%	3%	u	i
Cc1ccccc1NC(=O)CSc1nc2c(cc1C#N)CCCC2	x	x	13%	x	x	x
Cc1cc(C(=O)Nc2ccc(Br)cn2)no1	x	x	6%	x	x	x
Cc1ccc(CNS(=O)(=O)c2ccc(CCC(=O)O)cc2)cc1	x	x	-8%	x	x	x
Cc1cccc2cc(C#N)c(SCC(=O)N3CC(=O)Nc4ccccc43)nc12	7.3µM*	u	-22%	4%	0.65µM*	0.82µM*
CCOC(=O)c1cnc(SCc2nc(N)nc(Nc3ccc(C)cc3)n2)nc1N	u	u	-2%	5%	10µM*	u
COc1ccccc1C(O)c1nccn1C (stereo unspecified)	-2%	i	u	0%	19%	i
COc1ccc(CC(=O)NCc2cccc(CNC(=O)Cc3ccc(OC)c(OC)c3)c2)cc1OC	-9%	i	26%	0%	-1%	i
O=C(c1cc2ccccc2oc1=O)N(Cc1ccco1)CC1CCCO1 (stereo unspecified)	-8%	12µM*	0%	6%[38.3 µM]	15%	i
CCN1CCN(C(=O)C2CCN(Cc3cc(Cl)ccc3O)CC2)CC1	-12%	i	u	x	12µM*	i
COc1ccc2cc(COC(=O)C3CCN(S(=O)(=O)c4ccccc4F)CC3)ccc2c1	x	x	-2%	x	x	x
CCn1c(=O)n(CC)c2cc(Sc3ccccc3)c(NC(=O)c3cccc(F)c3)cc21	x	x	18%	x	x	x
CN(C)S(=O)(=O)c1cccc(NC(=O)COc2ccccc2C(=O)NCc2ccccc2)c1	4%	10µM*	-24%	-1%	-4%	u
Cn1c(=O)c2c(nc(Cl)n2Cc2ccc(Cl)c(Cl)c2)n(C)c1=O	-7%	16µM*	u	-1%	0%	u
COc1ccc(-c2cc(=O)oc3cc(O)ccc23)cc1	u	i	-4%	-2%	7%	i
CCOC(=O)c1cc(S(=O)(=O)Nc2ccc(OCc3ccccc3)cc2)[nH]n1	x	x	8.9µM*	x	x	x
Cc1ccc(CS(=O)Cc2ccc(C(=O)NCc3ccc4c(c3)OCO4)o2)cc1 (stereo unspecified)	u	i	-14%	-1%	0%	i
CN(C)CCCNC(=O)C[C@H]1C[C@H](C(=O)N2CCCCC2)[C@@]2(C)c3[nH]c4cc(-c5ccco5)ccc4c3CCN2C1=O	2.1µM*	i	11%	-2%	u	i
CC(=O)c1cccc(N=c2scc(-c3ccc(S(=O)(=O)N4CCOCC4)cc3)n2CCO)c1	-1%	5.8µM*	-29%	1%	-2%	i
Cc1ccc(-c2nc(-c3nc(-c4cccs4)cs3)sc2C)cc1	x	x	56%	x	x	x
SMILES	SW480 rereplic	KB-V1 cytotox	12-LOX inh	PINK1 expr mod	MCF10A rerep	KB-3-1 tox
CC1CCC(NC(=O)c2nnn3c2COC(c2ccc(F)cc2)C3)CC1 (stereo unspecified)	x	x	26%	x	x	x
COc1cc2cc(C(=O)NCC(=O)Nc3ccc4c(c3)OCO4)n(C)c2c(OC)c1OC	x	x	42%	x	x	x
COc1cc(/C=N/NC(=O)CCn2c3ccccc3c3ccccc32)cc(OC)c1OC	5%	4.6µM*	-2%	1%	1%	i
COc1ccc(Br)c(C(=O)Oc2ccccc2OC)c1	x	x	11%	x	x	x
COc1ccc(C2c3ccc4ccccc4c3Oc3ncn(CCN4CCOCC4)c(=N)c32)cc1 (stereo unspecified)	23µM*	u	u	-4%	2%	u
CSc1nc2c(cnn2-c2ccc(C)c(C)c2)c(=O)[nH]1	-11%	u	-6%	2%	0%	1.6µM*
CCc1cc(=O)oc2c3c(cc(OCC(=O)Nc4cccnc4)c12)OC(C)(C)CC3	0%	16µM*	6%	1%	u	i
FC(F)(F)c1ccc2c(c1)nc(-c1ccc(Cl)cc1)c1nccn12	x	x	-10%	x	x	x
Cc1cc(S(=O)(=O)Nc2cccnc2)c(C)s1	-1%	u	74%[57.4 µM]	1%	-3%	i
Cn1c(=O)c2c(n3cnnc13)-c1ccccc1CC21CCCC1	-3%	23µM*	-8%	-5%[38.3 µM]	-4%	i
CC(C)C(=O)Nc1ccc(C(=O)c2ccccc2)cc1	-7%	13µM*	0%	4%[38.3 µM]	2%	i
Nc1ncnc2c(C3OC(CO)C(O)C3O)scc12 (stereo unspecified)	u	u	-2%	-2%	u	0.1µM*
COc1cc(C(=O)NCc2ccc(C)cc2)ccc1OCc1c(C)noc1C	0%	i	14%	-2%	1%	i
CC[C@](N)(CCC(=O)O)C(=O)O	x	x	2.8µM*!	x	x	x
CC(C)(C)c1nc2cc(NC(=O)CNC(=O)c3ccc(Br)o3)ccc2o1	x	x	-25%	x	x	x
CC1CCCC(N2CCN(C(=O)c3ccc([N+](=O)[O-])cc3)CC2)C1 (stereo unspecified)	8.2µM*	i	u	1%	u	i
Cc1cccc(NC(=O)c2cccc3c2C(=O)c2ccccc2-3)c1	-1%	6.5µM*	2%	6%	22%	i
Cc1ccc(S(=O)(=O)N2CCCCC2)cc1NC(=O)CSc1nnc(N)s1	-1%	i	3%	4%	0.58µM*	i
COc1ccc(OCCCOc2ccc(Cl)cc2/C=N/NC(N)=O)cc1	x	x	-64%	x	x	x
COc1ccc(C2C(O)C(c3c[nH]c4ccccc34)=NN2C(=O)CCl)cc1 (stereo unspecified)	1.3µM*	15µM*	u	2%	4.6µM*	u
CN=c1scc(C)n1/N=C/c1ccco1	x	x	-8%	x	x	x
Cc1ccccc1NC(=O)c1cccc(Cn2cc(Br)c([N+](=O)[O-])n2)c1	1%	i	-12%	-1%	3%	i
CSCC[C@H](NC(=O)c1cc2c([nH]c3ccccc32)c(-c2ccccc2)n1)C(=O)O	23µM*	i	0%	0%	0%	i
O=C(O)CCn1ncc2cc(OCc3ccc(-c4ccncc4)cc3)ccc21	x	x	0%[176 µM]	x	x	x
